Assay results from PubChem BioAssay AID1159580 (chemical genetic matrix, 2015).
“And” between values parts separate entries of the source, which are not always exact repeats. Equal entries are not always repeated. The campaign covered roughly 5,500 compounds. About 2,000 (36%) were called active. Inconclusive results (about 18%) are left out. Rule as the data show it: active = normalized growth mostly below about 0.91 (no sharp cut-off); inconclusive = no clear call, values can overlap the other calls; inactive = mostly above about 0.92. The list shows a part of the results.

Experiment: chemical genetic growth profiling, strain panel (AID 1159580);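 also: tested at 20 µM; growth read once vehicle control cultures reached saturation at 30 °C; 1 = growth at the plate median or of vehicle wells; lower values mean less growth of the strain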
Conditions: S. cerevisiae deletion strains, growth OD

Measured: normalized growth

CCCCCc1c2c(cc(O)c1C(=O)O)OC(=O)c1c(cc(OC)cc1C(=O)CCCC)O2
inactive: locus YAL021C, strain ccr4, stronger effect = lower value 0.954 | locus YAL026C, strain drs2, stronger effect = lower value 1.01 | locus YAL030W, strain snc1, stronger effect = lower value 0.993 | locus YBL061C, strain skt5, stronger effect = lower value 0.999 | locus YBR009C, strain hhf1, stronger effect = lower value 1.01 | locus YBR021W, strain FUR4, stronger effect = lower value 1.02 | locus YBR023C, strain chs3, stronger effect = lower value 1 | locus YBR171W, strain sec66, stronger effect = lower value 1 | locus YBR229C, strain ROT2, stronger effect = lower value 0.935 | locus YBR231C, strain swc5, stronger effect = lower value 0.988 | locus YBR279W, strain paf1, stronger effect = lower value 1.01 | locus YCL011C, strain gbp2, stronger effect = lower value 0.997 | locus YCL016C, strain dcc1, stronger effect = lower value 0.994 | locus YCL029C, strain bik1, stronger effect = lower value 0.989 | locus YCL069W, strain vba3, stronger effect = lower value 1.03 | locus YCR088W, strain abp1, stronger effect = lower value 1 | locus YDL005C, strain med2, stronger effect = lower value 0.977 | locus YDL035C, strain GPR1, stronger effect = lower value 0.945 | locus YDL040C, strain nat1, stronger effect = lower value 0.994 | locus YDL074C, strain BRE1, stronger effect = lower value 0.982 | locus YDL101C, strain DUN1, stronger effect = lower value 0.998 | locus YDL185W, strain tfp1, stronger effect = lower value 0.968 | locus YDL192W, strain arf1, stronger effect = lower value 0.968 | locus YDR001C, strain nth1, stronger effect = lower value 1 | locus YDR069C, strain doa4, stronger effect = lower value 0.985 | locus YDR101C, strain arx1, stronger effect = lower value 0.961 | locus YDR137W, strain rgp1, stronger effect = lower value 0.941 | locus YDR150W, strain NUM1, stronger effect = lower value 0.99 | locus YDR159W, strain sac3, stronger effect = lower value 0.994 | locus YDR162C, strain NBP2, stronger effect = lower value 0.955 | locus YDR195W, strain ref2 0.977 | locus YDR297W, strain sur2, stronger effect = lower value 0.995 | locus YDR318W, strain mcm21, stronger effect = lower value 0.99 | locus YDR334W, strain swr1, stronger effect = lower value 1.01 | locus YDR335W, strain msn5, stronger effect = lower value 1 | locus YDR388W, stronger effect = lower value 0.997 | locus YDR392W, strain spt3, stronger effect = lower value 0.988 | locus YDR502C, strain sam2, stronger effect = lower value 1.03 | locus YEL003W, strain gim4, stronger effect = lower value 1.01 | locus YEL037C, strain rad23, stronger effect = lower value 1.01 | locus YEL061C, strain CIN8 (second series), stronger effect = lower value 1.02 | locus YER015W, strain faa2, stronger effect = lower value 1 | locus YER016W, strain bim1, stronger effect = lower value 0.989 | locus YER110C, stronger effect = lower value 0.973 | locus YER111C, strain swi4, stronger effect = lower value 0.995 | locus YER155C, strain BEM2 (second series), stronger effect = lower value 0.998 | locus YER155C, strain BEM2, stronger effect = lower value 1.01 | locus YER167W, strain BCK2, stronger effect = lower value 0.985 | locus YFR010W, strain ubp6, stronger effect = lower value 1 | locus YGL078C, strain dbp3, stronger effect = lower value 0.977 | locus YGL086W, strain mad1, stronger effect = lower value 1 | locus YGL167C, strain pmr1, stronger effect = lower value 0.977 | locus YGL173C, strain kem1, stronger effect = lower value 0.991 | locus YGL227W, strain vid30, stronger effect = lower value 1.03 | locus YGL240W, strain doc1, stronger effect = lower value 0.964 | locus YGL248W, strain PDE1, stronger effect = lower value 0.99 | locus YGL253W, strain hxk2, stronger effect = lower value 1.01 | locus YGR135W, strain pre9, stronger effect = lower value 1.04 | locus YGR252W, strain gcn5, stronger effect = lower value 1.01 | locus YHR013C, strain ard1, stronger effect = lower value 0.989 | locus YHR027C, strain rpn1, stronger effect = lower value 1.01 | locus YHR030C, strain SLT2, stronger effect = lower value 0.961 | locus YHR079C, strain IRE1 (second series), stronger effect = lower value 0.988 | locus YHR079C, strain IRE1, stronger effect = lower value 0.959 | locus YHR094C, strain hxt1, stronger effect = lower value 0.983 | locus YHR129C, strain ARP1, stronger effect = lower value 0.993 | locus YHR142W, strain chs7, stronger effect = lower value 1.02 | locus YHR200W, strain rpn10, stronger effect = lower value 0.987 | locus YIL066C, strain RNR3, stronger effect = lower value 0.978 | locus YIL073C, strain SPO22, stronger effect = lower value 0.97 | locus YIL125W, strain kgd1, stronger effect = lower value 0.991 | locus YIR030C, strain dcg1, stronger effect = lower value 0.986 | locus YJL092W, strain hpr5, stronger effect = lower value 1.01 | locus YJL095W, strain BCK1 (second series), stronger effect = lower value 0.997 | locus YJL095W, strain BCK1, stronger effect = lower value 1.06 and 0.972 | locus YJL115W, strain asf1, stronger effect = lower value 0.982 | locus YJL129C, strain trk1, stronger effect = lower value 1.02 | locus YJL134W, strain LCB3, stronger effect = lower value 0.977 | locus YJL154C, strain vps35, stronger effect = lower value 0.996 | locus YJL164C, strain tpk1, stronger effect = lower value 0.995 | locus YJL166W, strain qcr8, stronger effect = lower value 0.979 | locus YJL168C, strain set2, stronger effect = lower value 0.991 | locus YJL187C, strain SWE1 (second series), stronger effect = lower value 1.01 | locus YJL187C, strain SWE1, stronger effect = lower value 1 | locus YJR043C, strain POL32, stronger effect = lower value 0.941 | locus YJR066W, strain TOR1, stronger effect = lower value 0.961 | locus YJR075W, strain HOC1, stronger effect = lower value 0.993 | locus YKL009W, strain mrt4, stronger effect = lower value 0.971 | locus YKL068W, stronger effect = lower value 0.995 | locus YKL085W, strain MDH1 (second series), stronger effect = lower value 0.995 | locus YKL085W, strain MDH1, stronger effect = lower value 0.995 | locus YKL160W, strain elf1, stronger effect = lower value 1.01 | locus YKR001C, strain vps1, stronger effect = lower value 0.985 | locus YKR026C, strain gcn3, stronger effect = lower value 0.998 | locus YKR091W, strain srl3, stronger effect = lower value 0.997 | locus YLL001W, strain dnm1, stronger effect = lower value 1.01 | locus YLL026W, stronger effect = lower value 0.995 | locus YLL041C, strain sdh2, stronger effect = lower value 0.986 | locus YLR027C, strain aat2, stronger effect = lower value 1.01 | locus YLR039C, strain RIC1, stronger effect = lower value 0.955 | locus YLR058C, strain SHM2, stronger effect = lower value 0.97 | locus YLR102C, strain apc9, stronger effect = lower value 0.979 | locus YLR113W, strain HOG1, stronger effect = lower value 0.929 | locus YLR221C, strain rsa3, stronger effect = lower value 0.99 | locus YLR258W, strain gsy2, stronger effect = lower value 1.01 | locus YLR262C, strain YPT6 (second series), stronger effect = lower value 0.993 | locus YLR262C, strain YPT6, stronger effect = lower value 0.967 | locus YLR268W, strain sec22, stronger effect = lower value 0.972 | locus YLR320W, strain mms22, stronger effect = lower value 0.979 | locus YLR342W, strain FKS1, stronger effect = lower value 0.981 | locus YLR357W, strain rsc2, stronger effect = lower value 0.923 | locus YLR370C, strain arc18, stronger effect = lower value 0.997 | locus YLR371W, strain rom2, stronger effect = lower value 0.981 | locus YLR384C, strain iki3, stronger effect = lower value 0.995 | locus YLR418C, strain cdc73, stronger effect = lower value 1.04 | locus YML016C, strain PPZ1, stronger effect = lower value 0.96 | locus YML032C, strain rad52, stronger effect = lower value 0.996 | locus YML120C, strain ndi1, stronger effect = lower value 0.995 | locus YML124C, strain tub3, stronger effect = lower value 0.995 | locus YMR058W, strain fet3, stronger effect = lower value 0.987 | locus YMR078C, strain ctf18, stronger effect = lower value 0.983 | locus YMR125W, strain sto1, stronger effect = lower value 0.996 | locus YMR129W, stronger effect = lower value 1.01 | locus YMR205C, strain PFK2, stronger effect = lower value 0.992 | locus YMR223W, strain ubp8, stronger effect = lower value 1.01 | locus YMR231W, strain pep5, stronger effect = lower value 0.994 | locus YMR307W, strain GAS1, stronger effect = lower value 1.03 | locus YNL067W, strain RPL9B, stronger effect = lower value 0.999 | locus YNL071W, strain lat1, stronger effect = lower value 1 | locus YNL153C, strain GIM3, stronger effect = lower value 1.02 | locus YNL183C, strain NPR1, stronger effect = lower value 0.937 | locus YNL209W, strain ssb2, stronger effect = lower value 1.01 | locus YNL233W, strain BNI4, stronger effect = lower value 1.03 | locus YNL248C, strain rpa49, stronger effect = lower value 0.993 | locus YNL250W, strain rad50, stronger effect = lower value 0.991 | locus YNL271C, strain bni1, stronger effect = lower value 0.99 | locus YNL298W, strain CLA4, stronger effect = lower value 0.959 | locus YNL307C, strain MCK1, stronger effect = lower value 1 | locus YNL322C, strain KRE1 (second series), stronger effect = lower value 0.998 | locus YNL322C, strain KRE1, stronger effect = lower value 0.986 | locus YNR049C, strain mso1, stronger effect = lower value 0.982 | locus YNR052C, strain pop2, stronger effect = lower value 1.01 | locus YOL012C, strain htz1 1.1 | locus YOL147C, strain pex11, stronger effect = lower value 0.993 | locus YOR001W, strain rrp6, stronger effect = lower value 1 | locus YOR061W, strain CKA2, stronger effect = lower value 0.942 | locus YOR069W, strain VPS5, stronger effect = lower value 0.993 | locus YOR070C, strain gyp1, stronger effect = lower value 0.999 | locus YOR080W, strain dia2, stronger effect = lower value 0.99 | locus YOR083W, strain WHI5, stronger effect = lower value 0.991 | locus YOR106W, strain vam3, stronger effect = lower value 0.995 | locus YOR136W, strain idh2, stronger effect = lower value 1 | locus YOR144C, strain elg1, stronger effect = lower value 0.983 | locus YOR184W, strain ser1, stronger effect = lower value 0.951 | locus YOR231W, strain MKK1, stronger effect = lower value 0.983 | locus YOR265W, strain rbl2, stronger effect = lower value 0.991 | locus YOR270C, strain vph1, stronger effect = lower value 1.02 | locus YOR290C, strain snf2, stronger effect = lower value 1.02 | locus YOR316C, strain cot1, stronger effect = lower value 1 | locus YPL051W, strain arl3, stronger effect = lower value 1 | locus YPL078C, strain atp4, stronger effect = lower value 0.992 | locus YPL106C, strain sse1, stronger effect = lower value 0.951 | locus YPL240C, strain hsp82, stronger effect = lower value 0.998 | locus YPL241C, strain CIN2, stronger effect = lower value 0.991 | locus YPL256C, strain CLN2, stronger effect = lower value 0.989 | locus YPR119W, strain clb2, stronger effect = lower value 1 | locus YPR141C, strain kar3, stronger effect = lower value 0.987 | locus YPR163C, strain tif3, stronger effect = lower value 0.984 | locus YPR167C, strain met16, stronger effect = lower value 1 | strain wtn01, stronger effect = lower value 0.96
